PLK1 PBD block: blocks phosphopeptide binding to human PLK1 polo-box domain. P53350. Plk1 PBD binding of FITC phosphopeptide, fluorescence polarization. Potency, µM, for inactives: max response, negative = inhibition, most hits filed as inhibitors. 360,000 compounds, 2.8% hits. AID 720504; further: series mostly up to about 57 µM; on the % scale 0 is the no-effect control and ±100 the full control effect; nearly all actives have a fitted effect of over 65% in size
VDR inh: blocks the human vitamin D receptor | 400,000 compounds, 0.93% hits | P11473 | VDR-SRC2-3 peptide fluorescence polarization, 2 h | Potency, µM, for inactives: max response, negative = inhibition, actives largely listed as inhibitors; further: on the % scale 0 is the no-effect control and ±100 the full control effect
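Fluorescence polarization assay of small-molecule disruption of VDR binding to coregulator peptide SRC2-3. Compounds and controls pin-transferred, then read after 2 h incubation at ambient room temperature.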
TDP1 cell CPT: DT40-hTDP1 cell growth loss with CPT | 420,000 compounds, 12% hits | Potency, µM (doses to about 46.2 µM), for the others: top-dose activity change, negative = growth inhibition, actives largely listed as inhibitors | chicken DT40 Tdp1-/-;hTDP1 cells + 20 nM CPT, ATP luminescence, 48 h | AID 686979; further: on the % scale 0 is the no-effect control and ±100 the full control effect; nearly all actives have a fitted effect of over 55% in size
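Chicken DT40 Tdp1-/- cells stably complemented with human TDP1 were seeded at 400 cells/well in medium containing 20 nM camptothecin, exposed to pin-transferred compounds, and grown at 37 °C for at least 48 hr. Viability was read as ATP luminescence.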
TDP1 block: blocks human tyrosyl-DNA phosphodiesterase 1 | Q9NUW8 | recombinant TDP1, AlphaScreen DNA substrate cleavage | Potency, µM (titrated, usually from 130 µM), without a hit: at the top dose activity change, negative = inhibition, actives largely listed as inhibitors | 350,000 compounds, 0.28% hits | AID 485290; further: on the % scale 0 is the no-effect control and ±100 the full control effect; nearly all actives have a fitted effect of over 40% in size
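Here, a 5' biotin and 3' phosphotyrosine-FITC DNA oligonucleotide reports Tdp1 activity: intact substrate bridges AlphaScreen beads, while cleavage leaves a 3' phosphate and drops signal. All incubations at room temperature.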
DT40 TDP1 no CPT: qHTS for Inhibitors of human tyrosyl-DNA phosphodiesterase 1 (TDP1): qHTS in cells in absence of CPT | DT40 Tdp1-/- hTDP1 cells, no CPT, ATP luminescence, 48 h | Potency, µM (titrated, usually from 46.2 µM), for inactives: at the top dose activity change, negative = growth inhibition, most hits filed as inhibitors | 420,000 compounds, 15% hits | AID 686978, 2013; further: on the % scale 0 is the no-effect control and ±100 the full control effect; nearly all actives have a fitted effect of over 55% in size
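Chicken DT40 Tdp1-/- cells complemented with human TDP1, screened without camptothecin (DMSO vehicle only), 400 cells/well. Compounds pin-transferred, cells incubated at 37 °C for at least 48 hr. Growth read as ATP-dependent luminescence (CellTiter-Glo, 30 min at RT).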
GCN5L2 inh: GCN5L2 (KAT2A) acetyltransferase inhibition | Q92830 | GCN5L2 HAT assay, ThioGlo1 CoA-SH fluorescence | Potency, µM (doses to about 58.9 µM), for inactives: top-dose activity change, negative = inhibition, hits mostly inhibitors | 390,000 compounds, 0.21% hits | AID 504327; further: on the % scale 0 is the no-effect control and ±100 the full control effect
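GCN5L2 (20nM final) in 50mM HEPES, 0.1mM EDTA pH 7.5, 0.01% Tween-20 was preincubated 15 min at room temperature with compound, then given ThioGlo1 (50uM), H3(1-25) peptide (75uM) and acetyl-CoA (70uM); CoA-thiol fluorescence (Ex340/Em540) was read at 0 and 20 min.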
VDR inh confirm: confirmation of human vitamin D receptor inhibitors. AID 602199. Potency, µM, most hits filed as inhibitors. 840 compounds, 89% hits. VDR-coactivator inhibition assay, qHTS confirmation. shares compounds with VDR inh
VDR FP fluor: VDR (human) coactivator binding inhibition, fluorescein polarization | shares compounds with VDR inh | VDR-coactivator binding, fluorescein fluorescence polarization | Potency, µM (top dose mostly 57.1 µM), for the others: top-dose activity change, negative = inhibition, actives largely listed as inhibitors | 840 compounds, 48% hits
VDR bla: inhibits human VDR in beta-lactamase reporter cells | Potency, µM (titrated, usually from 46.1 µM), for inactives: top-dose activity change, negative = inhibition, hits mostly inhibitors | shares compounds with VDR inh | VDR beta-lactamase reporter cells, FRET ratio; cells co-treated with VDR agonist LG190178 | AID 602202 | 840 compounds, 23% hits; further: on the % scale 0 is the no-effect control and ±100 the full control effect
VDR viability: cytotoxic in counter-screen for VDR inhibitors; shares compounds with VDR inh; 840 compounds, 18% hits; Potency, µM (series often up to 48.3 µM), without a hit: top-dose activity change, negative = cytotoxicity, hits mostly cytotoxic; cytotoxicity counter-screen, cell viability, qHTS;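 further: plate controls were DMSO for no effect and high-concentration cycloheximide for full effect; nearly all actives have a fitted effect of over 75% in size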
Active calls of the source: *; ? = inconclusive; / = not tested or not shown. Rows were chosen to be rich in hits. Some 18% of all compounds tested hit in one or more screens of this group. The call rests on the fitted dose curve; in most records, active means well fitted curve in the direction sought with a large enough effect; inconclusive means small, poorly fitted or top-dose-only effect, or another doubt; inactive means no such curve, though single readings can be large; an effect the other way counts as inactive or inconclusive. Potency means the concentration at half of the fitted maximal effect.

SMILES	PLK1 PBD block	VDR inh	TDP1 cell CPT	TDP1 block	DT40 TDP1 no CPT	GCN5L2 inh	VDR inh confirm	VDR FP fluor	VDR bla	VDR viability
CC(=O)Oc1cccc(/C=c2\sc3nc(-c4ccco4)nn3c2=O)c1	?	?	?	/	16µM*	-2%	11*	?	0%	18%
N#CC1=C(N)C(C#N)(C#N)[C@H](c2cccnc2)[C@H]2CN(C(=O)OCc3ccccc3)CC=C12	?	13µM*	?	5%	15µM*	-3%	27*	?	33%	13%
CC(=O)Oc1ccc(OC(C)=O)c2c1CC1(C)OC1(C)C2 (stereo unspecified)	-12%	/	-14%	/	?	/	/	/	/	/
CCC(COC)NC(=O)c1ccc(OC)c(OC2CCN(C(C)=O)CC2)c1 (stereo unspecified)	-1%	-4%	8%	3%	5%	2%	/	/	/	/
Cc1ccccc1NC(=O)c1sc2nc[nH]c(=O)c2c1C	-9%	0%	?	2%	-19%	14%	/	/	/	/
C=CCn1c(Sc2ncc([N+](=O)[O-])s2)n[nH]c1=O	1.2µM*	28µM*	0.41µM*	8%	0.92µM*	?	15*	?	26µM*	?
CC1=NN(c2cccc(C(=O)O)c2)C(=O)/C1=C\C=C/c1ccccc1	5.3µM*	?	0.58µM*	8%	1.3µM*	-19%	3.2*	3.2µM*	8.2µM*	?
COCc1ccc(C(=O)N2CCCC(N3CCN(c4ccc(F)cc4)CC3)C2)o1 (stereo unspecified)	-9%	-1%	?	3%	?	-3%	/	/	/	/
COc1ccc(CN2CCC3(CCC(CNC(=O)C4CCCO4)O3)CC2)c(C)c1C (stereo unspecified)	/	/	?	/	-10%	/	/	/	/	/
O=C(c1ccc(S(=O)(=O)N2CCCC2)cc1)N1CCCCC1	-7%	-10%	-15%	13%	-12%	-6%	/	/	/	/
Cc1ccc(NC(=O)C2=C(c3ccccc3)S(=O)(=O)CCS2(=O)=O)cc1	6µM*	?	0.46µM*	3%	0.58µM*	?	6.3*	8.9µM*	6.5µM*	?
Cc1ccc(C2=NN=C(NC(=O)CSc3nncn3C)SC2)cc1	3µM*	3.2µM*	?	0%	?	3%	1.1*	?	4%	?
Cc1oc(S(=O)(=O)N2CCCCC2)cc1NC(=O)Nc1ccccc1	3%	-20%	?	/	?	-3%	/	/	/	/
O=C(NC(=S)N1CCCCC1)c1cccnc1	-12%	-12%	-3%	6%	3%	0%	/	/	/	/
O=C(C(=O)N1CCN(c2ccccc2F)CC1)c1cn(CC(=O)N2CCCC2)c2ccccc12	-5%	/	0%	/	-23%	/	/	/	/	/
